Here are results for 14 molecules from PubChem BioAssay.

Assay [1] in a line: inhibitors of TNFa-induced NFkB p65 translocation, primary screen, imaging, HUVEC, MLSMR starter and 10KST1 sets (AID 438;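 active = inhibition above 20% together with a positive visual image hit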;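 also: compound added about 3h40 before a 20 min TNFalpha stimulation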;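 as to inhibition: signal is the nuclear over cytoplasmic p65 intensity ratio per well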). The note with it: HUVEC TNFa-induced p65 nuclear translocation; cell count: measured here: nuclei count (cytotoxicity indicator), at 2.08 µM; inhibition: at 2 µM, stronger effect = higher value, 0% TNFa-plus-vehicle, 100% no-TNFa wells.
Assay [2] can be described thus: inhibitors of mutant huntingtin aggregation, primary screen, imaging, exon1htt(103Q)mCFP cells, high-content imaging (AID 483;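 active = visual image review flags a hit and inhibition of aggregation exceeds 20%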;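 also: compound exposure lasted 3 days before fixation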;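 as to nuclei count: percent of the per-plate median nuclei count of sample wells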). As to conditions: exon1htt(103Q)mCFP cell line, aggregate imaging, at 2 µM; inhibition of aggregation: stronger effect = higher value; nuclei count: measured here: cell count, toxicity.
A short description of assay [3]: inhibitors of E-selectin induction by TNFa, primary screen, imaging, HUVEC, immunofluorescence, MLSMR starter and 10KST1 sets (AID 487;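 active = visually confirmed hit in the image check and inhibition above 20%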;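 as to inhibition: signal is fraction of cell area covered by stained E-selectin grains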;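 as to nuclei count: 100% = median nuclei count of all wells on the same plate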). The note with it: HUVEC TNFalpha-induced E-selectin immunofluorescence imaging, at 2 µM; inhibition: stronger effect = higher value; nuclei count: measured here: cell number, toxicity.
Assay [4] concerns the target Voltage-gated potassium channel subunit beta-2 (Rattus norvegicus) (UniProt P62483). Put plainly: KvBeta enzyme negative modulators, primary screen, biochemical, NADPH fluorescence (AID 622).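 Also: slope of raw intensity against log time taken from 70 to 1610 s.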 As to conditions: recombinant KvBeta, 4-cyanobenzaldehyde reduction, at 10 µM, stronger effect = higher value.
The target is the same in assay [5]. As to the kind of experiment: KvBeta positive modulators, primary screen, biochemical, NADPH fluorescence (AID 623;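 active = NADPH fluorescence slope more negative than the mean of all samples by about 3 SD, 99.7% confidence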;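 also: fluorescence intensity change per second fitted from 20 to 320 s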). The note with it: Recombinant KvBeta, NADPH fluorescence decrease slope, 10 min; at 10 µM; stronger effect = lower value.
For assay [6], the target named is Alpha-2C adrenergic receptor (Homo sapiens) (UniProt P18825). Put plainly: modulators of alpha2C/GIRK thallium flux, primary screen, cell-based, HEK293 alpha2C/GIRK1/2 (AID 624;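 active = fluorescence slope after compound addition differing from the mean of all screened samples at 99.7% confidence, in either direction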;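 also: slope of fluorescence ratio to pre-addition baseline per second over 15 to 24 s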). As to conditions: thallium flux BTC fluorescence, at 10 µM, actives lie on both sides.
Sequence of Alpha-2C adrenergic receptor (Homo sapiens) (P18825 whole entry, looked up): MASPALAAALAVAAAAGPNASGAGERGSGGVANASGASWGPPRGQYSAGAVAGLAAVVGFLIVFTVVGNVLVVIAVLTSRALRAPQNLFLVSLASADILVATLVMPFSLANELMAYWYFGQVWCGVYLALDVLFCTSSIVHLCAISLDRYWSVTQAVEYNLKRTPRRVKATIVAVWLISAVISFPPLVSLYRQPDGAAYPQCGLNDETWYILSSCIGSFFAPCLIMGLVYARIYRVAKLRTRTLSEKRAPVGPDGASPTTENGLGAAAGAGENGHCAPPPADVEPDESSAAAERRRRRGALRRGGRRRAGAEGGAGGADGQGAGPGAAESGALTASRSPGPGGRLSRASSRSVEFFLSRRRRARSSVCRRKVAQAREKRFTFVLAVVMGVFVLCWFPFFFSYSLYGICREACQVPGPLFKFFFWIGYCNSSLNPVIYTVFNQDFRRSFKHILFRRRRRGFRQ
A short description of assay [7]: inhibitors of Sendai virus-induced IRF3 signaling, primary screen, TLR/RLR signaling modifier project, cell-based, Sendai virus stimulus, luciferase, 10K MLSCN set (AID 602276;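 active = inhibition at or above 50% at 10 µM; inactive = inhibition below 50%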;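 also: firefly luciferase from ISG56 promoter only with Renilla not read in this screen; 0% = Sendai virus plus DMSO and 100% = medium plus DMSO without virus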). The note with it: HEK293 RL24 IRF3 luciferase reporter, at 10 µM, stronger effect = higher value. (In general: In a reporter assay the amount or activity of a reporter protein is the signal.)
Assay [8] is described as follows: inhibitors of poly I:C-induced TLR3 signaling, primary screen, cell-based, poly I:C stimulus, luciferase, 10K MLSCN set (AID 602277;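 active = inhibition of the reporter signal at or above 50%; inactive = inhibition below 50%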). As to conditions: HEK293-TLR3 RL24 IRF3 luciferase reporter, at 10 µM, stronger effect = higher value.

Usually inhibition stands for the drop in the measured response relative to a control, in per cent.

The source made the active and inactive calls.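 The calls were made as follows, unless noted: active = fluorescence slope higher than the sample average by over 3 SD (cut at about -0.22 in these data, passing the limit was not always enough); inactive = the rest.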

Sequence of Voltage-gated potassium channel subunit beta-2 (Rattus norvegicus) (P62483 whole entry, looked up): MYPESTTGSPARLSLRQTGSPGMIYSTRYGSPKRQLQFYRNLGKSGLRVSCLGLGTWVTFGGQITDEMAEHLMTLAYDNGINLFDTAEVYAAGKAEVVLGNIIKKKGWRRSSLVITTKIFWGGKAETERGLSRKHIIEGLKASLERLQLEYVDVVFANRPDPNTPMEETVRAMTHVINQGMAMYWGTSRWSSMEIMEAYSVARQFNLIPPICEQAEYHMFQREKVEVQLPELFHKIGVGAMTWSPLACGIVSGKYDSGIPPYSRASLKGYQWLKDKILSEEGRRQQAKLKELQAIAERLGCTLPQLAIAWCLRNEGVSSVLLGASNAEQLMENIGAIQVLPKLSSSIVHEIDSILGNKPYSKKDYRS

With `CC(=O)Nc1cccc(NC(=O)c2ccco2)c1`, in assay [1], the cell count is 286. For the same molecule, the inhibition in assay [1] was 2.5% (inactive); in assay [3], -72.9% (inactive); in assay [7], 5.39% (inactive); in assay [8], 26.7% (inactive). The inhibition of aggregation in assay [2] was -7.1% (inactive). The nuclei count in assay [2] turned out to be 122%; in assay [3], 131%. Moreover, in assay [4], the fluorescence slope is -0.391 (inactive). Further, the NADPH fluorescence slope in assay [5] was 2.6e-05 (inactive). Besides, in assay [6], the slope is 0.00425 (inactive).
For the molecule `O=C(NCc1ccco1)c1cnc2n(c1=O)CCS2`, the cell count in assay [1] amounted to 188. Further, the inhibition in assay [1] was 4.4% (inactive); in assay [3], 7.8% (inactive); in assay [7] it was 10% (inactive); in assay [8], 2.98% (inactive). In assay [2], the inhibition of aggregation was 5.7% (inactive). The values for the nuclei count in assay [2] and in assay [3] were 66.8% and 93.2%, respectively. In assay [4], the fluorescence slope was -0.419 (inactive). Also, in assay [5], the NADPH fluorescence slope is -1.2e-05 (inactive). Besides, the slope in assay [6] was 0.00633 (inactive).
As for `CCOCCCNC(=O)C1CC(=O)N(C2CCCC2)C1` (centres undefined), in assay [1], the cell count is 536. The inhibition is -6.8% (inactive) in assay [1], 11.6% (inactive) in assay [3], 15.9% (inactive) in assay [7] and 18.9% (inactive) in assay [8]. Further, in assay [2], the inhibition of aggregation is 1.5% (inactive). Also, the nuclei count is 103% in assay [2] and 118% in assay [3]. Further, in assay [4], the fluorescence slope was -0.495 (inactive). Besides, in assay [5], the NADPH fluorescence slope was -1.6e-05 (inactive). In addition, the slope in assay [6] was 0.00627 (inactive).
Regarding `CC1=C(C(=O)OC2CCCCCC2)C(c2ccc(C)o2)C2=C(CCCC2=O)N1` (centres undefined), the cell count in assay [1] turned out to be 420. Further, the inhibition was 3.9% (inactive) in assay [1], -22.9% (inactive) in assay [3], -8.61% (inactive) in assay [7] and -19.9% (inactive) in assay [8]. In addition, the inhibition of aggregation in assay [2] was -10% (inactive). Also, the results for the nuclei count in assay [2] and in assay [3] were 102% and 108%, respectively. The fluorescence slope in assay [4] was -0.572 (inactive). In addition, the NADPH fluorescence slope in assay [5] was -2e-05 (inactive). In addition, in assay [6], the slope was 0.00508 (inactive).
`COc1ccc(-c2cc3n(n2)CCc2nc4ccccc4n2-3)cc1`: in assay [1], the cell count stood at 415. In addition, the inhibition in assay [1] is -32.3% (inactive); in assay [3], 37% (inactive); in assay [7] it was 12.2% (inactive); in assay [8], -17.1% (inactive). In addition, the inhibition of aggregation in assay [2] is 30.7% (inactive). Moreover, the results for the nuclei count in assay [2] and in assay [3] were 123% and 127%, respectively. Further, in assay [4], the fluorescence slope is -0.433 (inactive). The NADPH fluorescence slope in assay [5] was -1.6e-05 (inactive). In addition, the slope in assay [6] was 0.00599 (inactive).
In the case of `O=C(c1ccccc1Oc1nnnn1-c1ccccc1)N1CCOCC1`, the cell count in assay [1] turned out to be 315. Besides, the inhibition in assay [1] is -0.9% (inactive); in assay [3] it was -73.9% (inactive); in assay [7] it was 9.07% (inactive); in assay [8] it was 21.2% (inactive). Besides, in assay [2], the inhibition of aggregation was -13.9% (inactive). The nuclei count in assay [2] stood at 107%; in assay [3] it was 113%. Moreover, in assay [4], the fluorescence slope is -0.269 (inactive). Further, the NADPH fluorescence slope in assay [5] was 2e-05 (inactive). In assay [6], the slope was 0.00699 (inactive).
Regarding `O=C(CSc1ncnc2c1cnn2Cc1ccccc1)Nc1ccc2c(c1)OCCO2`, the cell count in assay [1] was determined as 308. Further, the inhibition is 0.9% (inactive) in assay [1], 11.1% (inactive) in assay [3], 6.25% (inactive) in assay [7] and 17.7% (inactive) in assay [8]. In addition, the inhibition of aggregation in assay [2] is 27.1% (inactive). Further, the nuclei count in assay [2] came out at 94.9%; in assay [3] it was 94.2%. The fluorescence slope in assay [4] was -0.36 (inactive). In assay [5], the NADPH fluorescence slope is -0.00015 (inactive). In addition, in assay [6], the slope was 0.00683 (inactive).
For the molecule `O=C(O)COc1ccc(S(=O)(=O)NCCc2ccccc2)cc1`, the cell count in assay [1] was 596. The inhibition in assay [1] is -0.8% (inactive); in assay [3], -54.3% (inactive); in assay [7], 13% (inactive); in assay [8], 24.1% (inactive). The inhibition of aggregation in assay [2] is 20.5% (inactive). The nuclei count in assay [2] was determined as 81.4%; in assay [3], 119%. Also, in assay [4], the fluorescence slope was -0.543 (inactive). Further, the NADPH fluorescence slope in assay [5] is -6.9e-05 (inactive). In addition, in assay [6], the slope was 0.00764 (inactive).
`O=c1oc2ccccc2c(O)c1C=NCc1ccccn1`: the cell count in assay [1] amounted to 452. Also, the inhibition in assay [1] was 7.6% (inactive); in assay [3], -63.5% (inactive); in assay [7], -8.1% (inactive); in assay [8], 22.7% (inactive). Moreover, the inhibition of aggregation in assay [2] was 2.3% (inactive). Further, the nuclei count was determined as 98.7% in assay [2] and 95.8% in assay [3]. In assay [4], the fluorescence slope was -0.509 (inactive). Besides, the NADPH fluorescence slope in assay [5] was -4.5e-05 (inactive). Also, in assay [6], the slope is 0.00647 (inactive).
In the case of `CC(C)(C)C(=O)Cn1c[n+](N)cn1`, the cell count in assay [1] was 545. The inhibition in assay [1] was -9.5% (inactive); in assay [3], 18.1% (inactive); in assay [7], 18.9% (inactive); in assay [8], 26.2% (inactive). Besides, in assay [2], the inhibition of aggregation was -3.6% (inactive). Further, the nuclei count in assay [2] came to 118%; in assay [3], 105%. Further, the fluorescence slope in assay [4] was -0.62 (inactive). Further, the NADPH fluorescence slope in assay [5] is -3.8e-05 (inactive). The slope in assay [6] was 0.00385 (inactive).
In the case of `O=c1[nH]c(NCc2ccco2)nnc1Cc1ccccc1Cl`, the cell count in assay [1] is 643. Besides, the inhibition in assay [1] was 1.8% (inactive); in assay [3], -18.6% (inactive); in assay [7], 6.89% (inactive); in assay [8], 40.7% (inactive). Also, the inhibition of aggregation in assay [2] was -15.1% (inactive). Further, the nuclei count amounted to 111% in assay [2] and 124% in assay [3]. Besides, the fluorescence slope in assay [4] was -0.515 (inactive). The NADPH fluorescence slope in assay [5] was -0.000182 (inactive). Also, the slope in assay [6] is 0.0051 (inactive).
`CC(C)CNS(=O)(=O)c1ccc(OCC(=O)Nc2ccc3c(c2)OCO3)c(Cl)c1`: in assay [1], the cell count is 463. Besides, the inhibition in assay [1] is -12.1% (inactive); in assay [3], -0.6% (inactive); in assay [7] it was 6.42% (inactive); in assay [8], 19.3% (inactive). The inhibition of aggregation in assay [2] is -1.9% (inactive). The figures for the nuclei count in assay [2] and in assay [3] were 81.6% and 85.5%, respectively. In addition, in assay [4], the fluorescence slope was -0.377 (inactive). Besides, the NADPH fluorescence slope in assay [5] was -2e-05 (inactive). For the same molecule, in assay [6], the slope is 0.00353 (inactive).
As for `CC(C)=CC(=O)N1CCCc2ccccc21`, the cell count in assay [1] was determined as 308. The inhibition was -2.8% (inactive) in assay [1], 3.3% (inactive) in assay [3], 16.7% (inactive) in assay [7] and 17% (inactive) in assay [8]. The inhibition of aggregation in assay [2] is -5.5% (inactive). For the same molecule, the figures for the nuclei count in assay [2] and in assay [3] were 84.6% and 96.7%, respectively. Moreover, the fluorescence slope in assay [4] was -0.606 (inactive). For the same molecule, the NADPH fluorescence slope in assay [5] is -2.8e-05 (inactive). Besides, the slope in assay [6] is 0.00337 (inactive).
Consider `COc1cccc(-c2noc(C3CCCN(C(=O)Cc4ccccc4)C3)n2)c1` (centres undefined), for which the cell count in assay [1] worked out at 276. Further, the inhibition in assay [1] is -2.8% (inactive); in assay [3], 18.4% (inactive); in assay [7], 9.8% (inactive); in assay [8], 14.1% (inactive). Moreover, in assay [2], the inhibition of aggregation is 5.5% (inactive). Also, the nuclei count in assay [2] came to 109%; in assay [3], 115%. Also, the fluorescence slope in assay [4] was -0.609 (inactive). Further, the NADPH fluorescence slope in assay [5] is -8.5e-06 (inactive). Further, the slope in assay [6] is 0.00584 (inactive).
